MARV entry inh: Marburg virus entry inhibition; AID 540276; Potency, µM (top dose mostly 37.8 µM), most hits filed as inhibitors; Marburg virus pseudotyped entry inhibition, cell reporter; 300,000 compounds, 1.8% hits; calls by dose curve; tested in HEK293 cells
VACV Venus inh: vaccinia inhibition (Venus reporter). Vaccinia virus Venus reporter expression, fluorescence. Potency, µM (titrated, usually from 36.5 µM), hits mostly inhibitors. 330,000 compounds, 0.46% hits; calls by dose curve; tested in A549 cells; also: nearly all actives have a fitted effect of over 30% in size
Vaccinia mCherry: inhibitors of vaccinia virus infection (mCherry reporter signal); Vaccinia virus mCherry reporter infection, fluorescence; Potency, µM (doses to about 36.5 µM), usual class: inhibitors; 310,000 compounds, 0.63% hits; AID 720579; calls by dose curve; tested in A549 cells; also: nearly all actives have a fitted effect of over 35% in size
HCMV antiviral: inhibitors of human cytomegalovirus; HFF cells, HCMV-luciferase reporter, 72 h; active compounds read low; activity change, negative = inhibition, % at 57.5 µM; 410,000 compounds, 4.5% hits; AID 1259415; in the data active = activity change below about -60%; inconclusive = no clear call, values can overlap the other calls; inactive = above about -39%
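Inhibition of viral replication was scored as loss of reporter luminescence in HFFs infected with HCMV-luciferase (MOI 1 PFU/cell) for 72 h; compounds tested at 2 doses, normalized to buffer and Salinomycin controls.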
HCV inh: blocks hepatitis C virus. Potency, µM (highest dose often 41.8 µM), hits mostly inhibitors. 340,000 compounds, 3.4% hits. Huh7.5.1 HCVcc-Cre infection, luciferase reporter, 44 h; active = well fitted inhibition curve with a large enough effect; inconclusive = small, poorly fitted or top-dose-only effect, or another doubt; inactive = no such curve, though single readings can be large or run the other way
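Reporter virus HCVcc-Cre (~0.5 moi) infects cells exposed to compound; seeding density 1,000 cells/well with 4 h settling beforehand. Luminescence, 15 sec read, taken 44 h post-infection following a 15 min RT substrate incubation.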
Lassa entry inh: blocks Lassa virus binding to or entry into cells; Potency, µM (top dose mostly 37.9 µM), actives largely listed as inhibitors; Lassa virus pseudotype entry inhibition, cell reporter; 300,000 compounds, 1.2% hits; calls by dose curve; tested in HEK293 cells; also: nearly all actives have a fitted effect of over 50% in size
Each line names hits and unclear results; the compound was inactive in the other large screens. The list is not random: actives were taken first. Their share in the collection is about 7.8%.

COc1ccc2c(c1)[C@@H](NC(=O)OCc1ccccc1)[C@H](C)[C@@H](c1ccccc1)N2C(=O)NC(C)C	none (no result: MARV entry inh, VACV Venus inh, Vaccinia mCherry, HCV inh, Lassa entry inh)
Cc1sc2ncnc(N3CCOCC3)c2c1C	HCMV antiviral -66
Cc1nc(N2CCN(S(=O)(=O)c3ccc(F)cc3)CC2)c2c(-c3cccs3)csc2n1	MARV entry inh inconclusive, HCMV antiviral -66, HCV inh inconclusive, Lassa entry inh inconclusive
CC1CCN(S(=O)(=O)c2ccc3c(c2)N(CC(=O)N2CCN(c4ccccc4)CC2)C(=O)CO3)CC1	MARV entry inh inconclusive (no result: HCV inh)
COc1ccc2nc(NC(=O)c3cc(S(=O)(=O)N4CCOCC4)ccc3C)sc2c1	VACV Venus inh inconclusive, HCV inh 22.4µM (no result: Vaccinia mCherry)
COCCN=C1NN=C(c2ccc(NC(C)=O)cc2)CS1	HCMV antiviral -67 (no result: Lassa entry inh)
CN(C)C(=O)OC1=C(c2ccccc2)Sc2ccccc2-n2cccc21	none (no result: MARV entry inh, HCMV antiviral, HCV inh, Lassa entry inh)
CC(=O)Nc1ccc(C2=NNC(=Nc3ccc(S(=O)(=O)N4CCOCC4)cc3)SC2)cc1	MARV entry inh 11µM, HCV inh inconclusive, Lassa entry inh inconclusive
COc1ccccc1CCNCc1ccc(OC)c(OCc2ccccc2)c1	MARV entry inh inconclusive, HCMV antiviral inconclusive, HCV inh 10µM, Lassa entry inh inconclusive (no result: VACV Venus inh, Vaccinia mCherry)
O=C(c1ccc2ccccc2c1)C1CCCN(C(=O)CN2C(=O)CSC2=O)C1 (centres undefined)	HCMV antiviral -68
CN(C)CCCCCCNc1nccc(N2CCN(C)CC2)n1	none (no result: MARV entry inh, HCMV antiviral, HCV inh, Lassa entry inh)
Cc1nc(SCC(=O)O)c2oc3ccccc3c2n1	none (no result: VACV Venus inh, Vaccinia mCherry)
CCNC(=O)N1CCN(CCCC(c2ccc(F)cc2)c2ccc(F)cc2)CC1	MARV entry inh 10µM, HCMV antiviral -78.8, HCV inh inconclusive, Lassa entry inh inconclusive
CCN1CCN(C2=C(NS(=O)(=O)c3ccc(Br)cc3)C(=O)c3ccccc3C2=O)CC1	HCMV antiviral -112, HCV inh inconclusive (no result: MARV entry inh, VACV Venus inh, Vaccinia mCherry, Lassa entry inh)
Cc1nn2c(N3CCN(C(=O)c4ccco4)CC3)cc(C(C)(C)C)nc2c1-c1ccccc1	VACV Venus inh 10µM, HCMV antiviral -64.0 (no result: Vaccinia mCherry)
Cc1ccc(NC(=S)NC2CCN(Cc3ccccc3)CC2)cc1C	VACV Venus inh inconclusive, HCMV antiviral inconclusive, HCV inh 11µM (no result: MARV entry inh, Lassa entry inh)
CN(C(=O)Nc1ccc(Cl)cc1Cl)[C@H]1c2cc(Br)ccc2OC[C@H]1CO	MARV entry inh inconclusive, HCV inh 12.6µM (no result: VACV Venus inh, Vaccinia mCherry)
O=C(CCN1C(=O)/C(=C/c2cccs2)SC1=S)N1CCCCC1	MARV entry inh inconclusive, VACV Venus inh inconclusive, Vaccinia mCherry inconclusive, Lassa entry inh inconclusive
COc1ccccc1NS(=O)(=O)c1cc(NC(=O)c2cccs2)ccc1N1CCCC1	MARV entry inh inconclusive, HCMV antiviral inconclusive, HCV inh inconclusive, Lassa entry inh 11.6µM
CCCNC(=O)N1CCC(c2nc3ccccc3s2)CC1	HCMV antiviral -75.2, HCV inh inconclusive (no result: MARV entry inh, VACV Venus inh, Vaccinia mCherry, Lassa entry inh)
Cc1ccccc1N1C(=O)[C@@H]2[C@H](ON(c3ccccc3)[C@H]2c2ccncc2)C1=O	none (no result: VACV Venus inh, Vaccinia mCherry, HCMV antiviral, HCV inh, Lassa entry inh)
CS(=O)(=O)c1ccc(-c2ccc3c(c2)CC(CNC(=O)C2(N4CCOCC4)CCCCC2)O3)cc1 (centres undefined)	VACV Venus inh inconclusive (no result: MARV entry inh, HCMV antiviral, HCV inh, Lassa entry inh)
CCOC(=O)c1cc(-c2ccc(C)cc2)n(CCC(=O)Nc2ccc(C(C)C)cc2)c1C	MARV entry inh inconclusive (no result: HCV inh, Lassa entry inh)
Cc1cc(NCCCCCCCNc2cc(C)nc3cc([N+](=O)[O-])ccc23)c2ccc([N+](=O)[O-])cc2n1	MARV entry inh inconclusive, VACV Venus inh 10µM, Vaccinia mCherry inconclusive, HCV inh 10µM, Lassa entry inh inconclusive
Cc1ccc(C(=O)Nc2ccc(NC(=O)c3cccs3)cc2)cc1[N+](=O)[O-]	none (no result: MARV entry inh, VACV Venus inh, Vaccinia mCherry, Lassa entry inh)
Cc1ccc(C(=O)NNC(=O)CSc2nnc3c(n2)[nH]c2ccc(C)cc23)cc1	none (no result: HCMV antiviral)
O=S(=O)(Nc1ccc2c(c1)nc1n2CCN(Cc2ccccc2)C1)c1ccc(F)cc1	HCV inh inconclusive (no result: VACV Venus inh, Vaccinia mCherry)
CCOc1ccc(C2=Nn3c(nnc3-c3ccccc3)SC2)cc1Cl	MARV entry inh inconclusive, VACV Venus inh inconclusive, HCMV antiviral -102.0
CCOc1cc(CNc2ccccc2)cc(Br)c1OCC(=O)NC(C)(C)C	MARV entry inh inconclusive, VACV Venus inh inconclusive, Vaccinia mCherry inconclusive, HCMV antiviral -96.8, HCV inh 12.6µM, Lassa entry inh inconclusive
NS(=O)(=O)c1ccc(NC(=O)c2c(Cl)cccc2Cl)cc1	none

Screening data (PubChem)
